Experimental data reported in ChEMBL document CHEMBL4513146, “CO-ADD screening of Karazin Kharkiv National University (Ukraine) compounds”.
Entries with a potency or affinity are not part of this list.

Legend:
[1] = system: Staphylococcus aureus; conditions: Concentration 32 ug.mL-1;; ASSAY_TEST Inhibition of Bacterial Growth; detection method Absorption (OD600); MEDIA CAMHB; plate type 384well; NBS; CORNING #3640; time 18 hr
[2] = system: Escherichia coli; conditions: Concentration 32 ug.mL-1;; ASSAY_TEST Inhibition of Bacterial Growth; detection method Absorption (OD600); MEDIA CAMHB; plate type 384well; NBS; CORNING #3640; time 18 hr

| Structure (SMILES) | Inhibition [1] | Inhibition [2] |
| --- | --- | --- |
| Cc1ccc(-c2ccc3nnc(CCC(=O)NCc4cccc(Br)c4)n3n2)cc1C | 4.83% | -5.02% |
| CC(C)CCn1c(=O)c2ccc(C(=O)NC3CCCCC3)cc2n2c(=O)n(CC#N)nc12 | 5.76% | -7.09% |
| COc1cccc(-n2ccn3c(SCC(=O)Nc4ccc(C(C)C)cc4)nnc3c2=O)c1 | 0.38% | -24.97% |
| Cc1ccc(NC(=O)Cn2c(=O)c3nnc(C)n3c3ccccc32)cc1C | 17.12% | 0.02% |
| Cc1ccc2c(c1)N(C(=O)Cn1nc3ccc(Sc4ccccc4)nn3c1=O)CCO2 | 5.63% | 2.06% |
| O=S(=O)(c1ccc2nncn2c1)N(Cc1ccccc1F)c1ccc2c(c1)OCCO2 | 5.05% | -6.13% |
| COc1ccc(NC(=O)c2ccc3nn(CC(=O)Nc4ccc(C(F)(F)F)cc4)c(=O)n3c2)cc1 | 9.76% | -5.89% |
| COc1ccc(NC(=O)CSc2nnc3c(=O)n(-c4ccccc4)ccn23)cc1 | -4.77% | -6.17% |
| COc1ccc(NC(=O)Cn2nc3c4cc(-c5ccc(C)c(C)c5)nn4ccn3c2=O)cc1Cl | -7.37% | 0.15% |
| CC1CC(C)CN(c2nccn3c(=O)n(CC(=O)NCc4ccccc4Cl)nc23)C1 (stereo unspecified) | 3.32% | 2.48% |
| CCCCOc1ccc(-c2cc3c4nnc(SCC(=O)NCc5ccc(C)cc5)n4ccn3n2)cc1 | 2.78% | -5.47% |
| CCc1nnc2c(=O)n(CC(=O)Nc3cccc(C#N)c3)c3ccccc3n12 | 13.48% | 1.69% |
| O=C(Cn1nc2nc(Nc3ccc(F)cc3)ccn2c1=O)N1CCCC1 | -4.71% | -12.03% |
| O=c1c2nnc(SCc3ccc(Cl)cc3)n2ccn1-c1ccc(F)c(F)c1 | 4.12% | 3.28% |
| COc1cccc(Sc2nc3ccccc3n3c(=O)n(CC(=O)Nc4cccc(F)c4)nc23)c1 | 3.13% | -1.66% |
| O=C(Cn1nc2ccc(C(=O)NCc3ccccc3)cn2c1=O)Nc1ccc2c(c1)OCO2 | 7.86% | -0.58% |
| CCc1ccccc1Sc1nccn2c(=O)n(CC(=O)Nc3c(C)cccc3C)nc12 | 13.44% | 0% |

| Structure (SMILES) | Inhibition [1] | Inhibition [2] |
| --- | --- | --- |
| Cc1ccc(CNC(=O)CSc2nnc3c4cc(-c5ccc(C)cc5)nn4ccn23)cc1 | 9.17% | 0.59% |
| CCCCc1ccc(NC(=O)CSc2nc3ccccc3n3c(C(C)C)nnc23)cc1 | -8.95% | -2.74% |
| O=C(CSc1nnc2c(=O)n(-c3ccc(F)c(F)c3)ccn12)c1c[nH]c2ccccc12 | 13.28% | -5.88% |
| COc1ccc(NC(=O)Cn2nc3c(Sc4ccccc4)nccn3c2=O)cc1 | 7.67% | -3.96% |
| Cc1ccc(CN(c2ccc3c(c2)OCO3)S(=O)(=O)c2ccc3nnc(C)n3c2)cc1 | -0.98% | -3.16% |
| Cc1ccc(NC(=O)Cn2nc3c(Oc4cccc(C)c4C)nccn3c2=O)c(Br)c1 | 0.42% | -4.42% |
| Cc1ccc(-n2ccn3c(=O)n(Cc4cccc(F)c4)nc3c2=O)cc1C | -0.24% | -8.8% |
| CCc1cccc(NC(=O)Cn2nc3c(SC4CCCCC4)nccn3c2=O)c1 | -3.76% | -12.2% |
| Cc1ccc(-c2ccc3nn(Cc4cc(F)cc(F)c4)c(=O)n3n2)cc1C | 13.44% | 1.52% |
| COc1ccc(CCn2c(=O)c3sccc3n3c(=O)n(Cc4ccccc4Cl)nc23)cc1OC | 1.03% | -4.64% |
| COc1cccc(-n2ccn3c(SCC(=O)Nc4ccc(Br)cc4)nnc3c2=O)c1 | -2.74% | -7.77% |
| Cc1cccc(Cn2nc3c(=O)n(-c4cccc(Cl)c4C)ccn3c2=O)c1 | -1.78% | -16.69% |
| N#Cc1cccc(NC(=O)Cn2nc3c(Oc4ccccc4)nccn3c2=O)c1 | 10.16% | -2.65% |
| CCOc1ccc(-n2ccn3c(SCC(=O)Nc4ccc(F)cc4F)nnc3c2=O)cc1 | 5.96% | 2.93% |
| CCOc1ccc(C(=O)CSc2nnc3c(=O)n(-c4ccc(C)c(C)c4)ccn23)cc1 | 9.97% | -11.39% |
| Cc1ccc(-c2cc3c4nn(CC(=O)Nc5ccc6c(c5)OCCO6)c(=O)n4ccn3n2)cc1C | 13.07% | -3.26% |
